Assay results published in PubChem BioAssay (Tox21).
Results filed as inconclusive are left out. Where a call stands in place of a potency, no number is given. A number with no mark means an inactive call. Active and inactive are the calls of the source. Calls follow the shape of the dose curve; as a rule, active = well fitted curve in the direction sought with a large enough effect in the repeat runs; inconclusive = weak or mixed curves; inactive = no such curve, though single readings can be large; an effect the other way counts as inactive or inconclusive.

Assay: qHTS assay to identify small molecule agonists of the RXR signaling pathway - cell viability counter screen (AID 1159529); also: nearly all actives have a fitted effect of over 50% in size; also: potency is read from the fitted curve at half-maximal effect;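 as to activity change, negative = cytotoxicity: HEK 293T cells carrying an RXR-alpha UAS beta-lactamase reporter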
Settings: RXR-alpha-bla HEK293T viability, CellTiter-Glo, 16 h; series mostly up to 76.8 µM
Method in brief: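 RXR-alpha-UAS-bla HEK 293T cells in medium with 2% charcoal-stripped FBS were preincubated 5 hr, then exposed to compounds for 16 hr at 37 C. Viability was read as CellTiter-Glo luminescence after 30 min at room temperature.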

SMILES	Potency	activity change, negative = cytotoxicity
C[Si](C)O[Si](C)(C)O[Si](C)(C)O[Si](C)C	inactive	
O=C(O)C1CCC(C(=O)O)CC1 (stereo not drawn)	inactive	
Cc1occc1S	inactive	
CC/C(=C\C(=N/O)C(N)=O)C(C)[N+](=O)[O-] (stereo not drawn)	inactive	
CC(CN)CCCN (stereo not drawn)	inactive	
CC(C)NCC(O)COc1ccc(CC(N)=O)cc1 (stereo not drawn)	inactive	
CCN(CC)CCc1nc(-c2ccccc2)no1	inactive	
CC(=O)O[C@H]1C[C@@H]2CC[C@@H]3[C@H](CC[C@@]4(C)[C@H]3C[C@H]([N+]3(C)CCCCC3)[C@@H]4OC(C)=O)[C@@]2(C)C[C@@H]1N1CCCCC1	inactive	
Cc1cc(NC(=O)C(=O)O)cc(C)c1Oc1ccc(O)c2c1CCC2	inactive	
OC(CCN1CCCCC1)(c1ccccc1)C1CCCCC1 (stereo not drawn)	inactive	
Nc1nc(N)c(-c2ccccc2)s1	inactive	
CC(C)(C)c1ccc(S)cc1	inactive	
NCc1ccccc1	inactive	
CC(=O)N(CC(=O)N(C)C)c1ccccc1	inactive	
CC(C)CC=O	inactive	
O=S1(=O)N=C(O)c2ccccc21	inactive	
O=[N+]([O-])c1cccc(Cl)c1Cl	inactive	
CC(=O)NCCCS(=O)(=O)O	inactive	
NC[C@H]1O[C@H](O[C@H]2[C@H](O)[C@@H](O[C@H]3O[C@H](CO)[C@@H](O)[C@H](N)[C@H]3O)[C@H](N)C[C@@H]2N)[C@H](O)[C@@H](O)[C@@H]1O		-2.14% [at 6.97 µM]
Cc1ccc(C(N)=O)cc1N	inactive	

SMILES	Potency	activity change, negative = cytotoxicity
C=C(C)C(=O)OCCOc1ccccc1	inactive	
C=CC(=O)OCCOC(=O)CCC(=O)O	inactive	
O=C(O)[C@@H]1[C@H]2C[C@H]3c4[nH]c5ccccc5c4CCN3C[C@@H]2CC[C@@H]1O	inactive	
Cn1c(NCCN(CCO)CCCc2ccc([N+](=O)[O-])cc2)cc(=O)n(C)c1=O	inactive	
CCCCCCCC/C=C\CCCCCCCC(N)=O	inactive	
CN1CCC[C@@H]1c1cccnc1	inactive	
Cc1nc2ccccc2n1Cc1ccc(Cl)cc1	inactive	
CC(C)CCCC(C)CCO (stereo not drawn)	inactive	
Cc1cccc(OCCOc2cccc(C)c2)c1	inactive	
CCCCCCCCCCCCCCCCCBr		-2.08% [at 15.8 µM]
C=C(C)C(=O)OC(C)C	inactive	
CN1CCC(=C2c3ccccc3C=Cc3ccccc32)CC1	inactive	
CCCC[C@H]1CN(CC2CCOCC2)C(=O)OC12CCN(C1(C)CCN(C(=O)c3c(C)ncnc3C)CC1)CC2	inactive	
CC(=O)[C@@]1(O)CC[C@H]2[C@@H]3C[C@H](C)C4=CC(=O)CC[C@]4(C)[C@H]3CC[C@@]21C	inactive	
CCc1nn(C2CCCCC2)c2cc(C3(C#N)CCC(C(=O)O)CC3)ccc12 (stereo not drawn)	inactive	
Nc1nc(CC(=O)O)cs1	21.9 µM (active)	
CC(=O)SCc1ccco1	inactive	
CCCC(=O)OCC	inactive	
Cc1c(Cn2ccnc2)c2ccccc2n1CCC(=O)O	inactive	

Assay: qHTS assay to identify small molecule antagonists of the retinoid acid receptor (RAR) signaling pathway - cell viability counter screen (AID 1159551); also: nearly all actives have a fitted effect of over 35% in size
Settings: C3RL4 cells viability, ATP luminescence (CellTiter-Glo), 6 h; series mostly up to 92.4 µM
Method in brief: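 In this counter screen, the RARE-luciferase line C3RL4 was exposed for 6 h at 37 C and 5% CO2 to compounds with retinol at 1 uM final. Cellular ATP, read by luminescence, served as the viability measure.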

SMILES	Potency	activity change, negative = cytotoxicity
C[Si](C)O[Si](C)(C)O[Si](C)(C)O[Si](C)C	inactive	
O=C(O)C1CCC(C(=O)O)CC1 (stereo not drawn)	inactive	
Cc1occc1S	inactive	
CC/C(=C\C(=N/O)C(N)=O)C(C)[N+](=O)[O-] (stereo not drawn)	inactive	
CC(CN)CCCN (stereo not drawn)	inactive	
CC(C)NCC(O)COc1ccc(CC(N)=O)cc1 (stereo not drawn)	inactive	
CCN(CC)CCc1nc(-c2ccccc2)no1	inactive	
CC(=O)O[C@H]1C[C@@H]2CC[C@@H]3[C@H](CC[C@@]4(C)[C@H]3C[C@H]([N+]3(C)CCCCC3)[C@@H]4OC(C)=O)[C@@]2(C)C[C@@H]1N1CCCCC1	inactive	
Cc1cc(NC(=O)C(=O)O)cc(C)c1Oc1ccc(O)c2c1CCC2	inactive	
OC(CCN1CCCCC1)(c1ccccc1)C1CCCCC1 (stereo not drawn)	inactive	
Nc1nc(N)c(-c2ccccc2)s1	inactive	
CC(C)(C)c1ccc(S)cc1	inactive	
NCc1ccccc1	inactive	
CC(=O)N(CC(=O)N(C)C)c1ccccc1	inactive	
CC(C)CC=O	inactive	
O=S1(=O)N=C(O)c2ccccc21	inactive	
O=[N+]([O-])c1cccc(Cl)c1Cl	inactive	
CC(=O)NCCCS(=O)(=O)O	inactive	
NC[C@H]1O[C@H](O[C@H]2[C@H](O)[C@@H](O[C@H]3O[C@H](CO)[C@@H](O)[C@H](N)[C@H]3O)[C@H](N)C[C@@H]2N)[C@H](O)[C@@H](O)[C@@H]1O		-0.107% [at 8.39 µM]
Cc1ccc(C(N)=O)cc1N	inactive	

SMILES	Potency	activity change, negative = cytotoxicity
C=C(C)C(=O)OCCOc1ccccc1	inactive	
C=CC(=O)OCCOC(=O)CCC(=O)O	inactive	
O=C(O)[C@@H]1[C@H]2C[C@H]3c4[nH]c5ccccc5c4CCN3C[C@@H]2CC[C@@H]1O	inactive	
Cn1c(NCCN(CCO)CCCc2ccc([N+](=O)[O-])cc2)cc(=O)n(C)c1=O	inactive	
CCCCCCCC/C=C\CCCCCCCC(N)=O	inactive	
CN1CCC[C@@H]1c1cccnc1	inactive	
Cc1nc2ccccc2n1Cc1ccc(Cl)cc1	inactive	
CC(C)CCCC(C)CCO (stereo not drawn)	inactive	
Cc1cccc(OCCOc2cccc(C)c2)c1	inactive	
CCCCCCCCCCCCCCCCCBr		0.698% [at 19 µM]
C=C(C)C(=O)OC(C)C	inactive	
CN1CCC(=C2c3ccccc3C=Cc3ccccc32)CC1	inactive	
CCCC[C@H]1CN(CC2CCOCC2)C(=O)OC12CCN(C1(C)CCN(C(=O)c3c(C)ncnc3C)CC1)CC2	inactive	
CC(=O)[C@@]1(O)CC[C@H]2[C@@H]3C[C@H](C)C4=CC(=O)CC[C@]4(C)[C@H]3CC[C@@]21C	inactive	
CCc1nn(C2CCCCC2)c2cc(C3(C#N)CCC(C(=O)O)CC3)ccc12 (stereo not drawn)	inactive	
Nc1nc(CC(=O)O)cs1	inactive	
CC(=O)SCc1ccco1	inactive	
CCCC(=O)OCC	inactive	
Cc1c(Cn2ccnc2)c2ccccc2n1CCC(=O)O	inactive	
